# Assay results taken from publication PMC7862700, “An all-to-all approach to the identification of sequence-specific readers for epigenetic DNA modifications on cytosine”.
# What was measured:
# Experiment in all cases: DAPPL (digital affinity profiling via proximity ligation, sequencing); 10 mM Tris-HCl pH 7.5, 50 mM NaCl, 1 mM DTT, 4% glycerol, room temperature, 30 min; GST-TFs on glutathione beads, 16-mer random dsDNA library, 0.1% formaldehyde crosslink after washing; high values mean tight binding
# Settings in all cases: protein: recombinant; tags: N-terminal GST; dsDNA, one strand shown
# FLI1 = molecular target: T1, FLI1 (Homo sapiens, UniProt Q01543 1-452)
# T1 sequence: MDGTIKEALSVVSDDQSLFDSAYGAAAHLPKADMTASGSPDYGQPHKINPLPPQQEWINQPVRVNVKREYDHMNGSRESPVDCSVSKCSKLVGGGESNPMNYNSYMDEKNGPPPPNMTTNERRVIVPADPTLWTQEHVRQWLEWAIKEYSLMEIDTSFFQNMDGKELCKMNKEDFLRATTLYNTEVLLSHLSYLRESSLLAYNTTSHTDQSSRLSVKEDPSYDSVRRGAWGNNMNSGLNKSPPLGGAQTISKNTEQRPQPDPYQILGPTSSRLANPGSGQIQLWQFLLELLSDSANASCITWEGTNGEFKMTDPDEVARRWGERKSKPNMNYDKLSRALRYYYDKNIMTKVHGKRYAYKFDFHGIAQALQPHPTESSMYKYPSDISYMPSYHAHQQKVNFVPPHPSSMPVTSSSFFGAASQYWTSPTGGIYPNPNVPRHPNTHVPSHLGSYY
# Method in brief: (§1)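 Binding signal is given per hexamer as its read frequency for a factor divided by its frequency in the tag-only sample. GST-fused human transcription factors were expressed in yeast, captured on glutathione beads, barcoded with DNA and pooled with that sample, then incubated with 200 nmole of a 16-mer random double-stranded DNA library in Tris/NaCl/DTT/glycerol buffer for 30 min at room temperature. The pools were then washed, crosslinked, proximity-ligated, amplified by PCR and sequenced on an Illumina NextSeq500.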
# ELK1 = molecular target: T2, ELK1 (Homo sapiens, UniProt P19419 1-428)
# T2 sequence: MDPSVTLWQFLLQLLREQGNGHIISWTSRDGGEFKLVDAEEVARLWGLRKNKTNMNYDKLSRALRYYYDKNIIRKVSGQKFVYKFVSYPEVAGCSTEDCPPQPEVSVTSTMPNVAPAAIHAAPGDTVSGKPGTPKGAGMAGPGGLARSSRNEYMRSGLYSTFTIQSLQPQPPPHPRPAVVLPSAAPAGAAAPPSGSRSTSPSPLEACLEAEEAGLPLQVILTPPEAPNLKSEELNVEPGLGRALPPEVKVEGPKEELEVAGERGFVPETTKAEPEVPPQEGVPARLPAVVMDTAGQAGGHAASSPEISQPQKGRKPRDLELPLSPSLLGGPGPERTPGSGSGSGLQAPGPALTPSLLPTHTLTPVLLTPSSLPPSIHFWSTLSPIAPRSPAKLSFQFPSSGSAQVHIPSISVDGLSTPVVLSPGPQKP
# Method in brief: as §1
# GABPA = molecular target: T3, GABPA (Homo sapiens, UniProt Q06546 1-454)
# T3 sequence: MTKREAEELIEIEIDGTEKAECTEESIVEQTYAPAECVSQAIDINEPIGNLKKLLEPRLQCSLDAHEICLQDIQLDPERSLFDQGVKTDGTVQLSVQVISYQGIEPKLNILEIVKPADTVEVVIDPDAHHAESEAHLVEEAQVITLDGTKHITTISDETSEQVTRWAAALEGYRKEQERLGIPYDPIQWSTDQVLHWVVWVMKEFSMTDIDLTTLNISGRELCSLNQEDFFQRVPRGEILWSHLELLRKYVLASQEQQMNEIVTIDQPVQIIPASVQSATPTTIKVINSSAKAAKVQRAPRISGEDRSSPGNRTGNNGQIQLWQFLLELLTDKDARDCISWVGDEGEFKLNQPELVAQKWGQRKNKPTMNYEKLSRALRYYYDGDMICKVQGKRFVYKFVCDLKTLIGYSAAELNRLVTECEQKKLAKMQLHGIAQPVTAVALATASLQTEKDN
# Method in brief: as §1
# ERG = molecular target: T4, ERG (Homo sapiens, UniProt P11308 1-479)
# T4 sequence: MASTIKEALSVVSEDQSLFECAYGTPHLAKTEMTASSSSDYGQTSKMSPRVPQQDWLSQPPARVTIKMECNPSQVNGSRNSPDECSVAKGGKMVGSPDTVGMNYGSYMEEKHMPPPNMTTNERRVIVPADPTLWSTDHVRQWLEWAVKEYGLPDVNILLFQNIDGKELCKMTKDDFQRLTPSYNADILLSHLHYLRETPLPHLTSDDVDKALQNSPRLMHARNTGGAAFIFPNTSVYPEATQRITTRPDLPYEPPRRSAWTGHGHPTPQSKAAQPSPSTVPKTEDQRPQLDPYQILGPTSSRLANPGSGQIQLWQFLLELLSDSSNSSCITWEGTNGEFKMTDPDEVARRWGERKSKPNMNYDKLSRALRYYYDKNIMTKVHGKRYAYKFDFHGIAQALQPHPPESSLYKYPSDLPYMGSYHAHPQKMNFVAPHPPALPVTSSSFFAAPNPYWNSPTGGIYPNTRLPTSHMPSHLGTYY
# Method in brief: as §1
# ELF1 = ELF1 (Homo sapiens, UniProt P32519 1-619)
# Chain of ELF1 (P32519 whole entry): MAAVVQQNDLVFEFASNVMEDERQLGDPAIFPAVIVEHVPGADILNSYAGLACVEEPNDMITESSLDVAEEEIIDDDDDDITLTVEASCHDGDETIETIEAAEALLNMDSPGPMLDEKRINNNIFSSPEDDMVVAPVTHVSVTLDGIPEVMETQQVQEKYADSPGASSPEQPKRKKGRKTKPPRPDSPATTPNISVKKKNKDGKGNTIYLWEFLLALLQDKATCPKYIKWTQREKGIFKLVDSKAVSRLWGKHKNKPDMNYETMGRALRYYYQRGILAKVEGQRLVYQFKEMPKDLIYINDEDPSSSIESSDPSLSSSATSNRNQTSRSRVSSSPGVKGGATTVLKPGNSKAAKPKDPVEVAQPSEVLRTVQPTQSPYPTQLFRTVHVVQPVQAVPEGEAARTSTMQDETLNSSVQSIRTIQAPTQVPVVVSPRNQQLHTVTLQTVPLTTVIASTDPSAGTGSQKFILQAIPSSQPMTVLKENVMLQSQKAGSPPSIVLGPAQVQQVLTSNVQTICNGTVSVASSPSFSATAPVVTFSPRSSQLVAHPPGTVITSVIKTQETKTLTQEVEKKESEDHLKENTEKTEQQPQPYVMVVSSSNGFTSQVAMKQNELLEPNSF
# Method in brief: as §1
# EHF = molecular target: T5, EHF (Homo sapiens, UniProt Q9NZC4 1-300)
# T5 sequence: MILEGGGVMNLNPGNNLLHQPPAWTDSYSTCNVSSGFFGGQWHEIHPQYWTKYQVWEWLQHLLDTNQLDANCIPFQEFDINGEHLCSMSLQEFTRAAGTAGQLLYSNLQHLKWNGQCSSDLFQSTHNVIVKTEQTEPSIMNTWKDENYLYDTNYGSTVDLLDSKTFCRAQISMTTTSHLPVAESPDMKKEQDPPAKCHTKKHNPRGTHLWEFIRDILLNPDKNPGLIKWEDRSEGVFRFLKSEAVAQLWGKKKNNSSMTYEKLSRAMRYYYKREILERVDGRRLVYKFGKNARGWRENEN
# Method in brief: as §1
# SPI1 = SPI1 (Homo sapiens, UniProt P17947 1-270)
# Method in brief: as §1
# SPIB = SPIB (Homo sapiens, UniProt Q01892 1-262)
# Chain of SPIB (Q01892 whole entry): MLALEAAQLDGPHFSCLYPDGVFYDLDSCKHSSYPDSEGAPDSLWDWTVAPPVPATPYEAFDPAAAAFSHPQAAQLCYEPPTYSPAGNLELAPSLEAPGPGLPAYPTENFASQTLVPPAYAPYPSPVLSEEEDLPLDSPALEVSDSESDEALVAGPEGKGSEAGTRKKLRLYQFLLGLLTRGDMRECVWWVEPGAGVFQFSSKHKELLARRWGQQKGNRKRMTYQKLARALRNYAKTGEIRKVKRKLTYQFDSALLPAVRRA
# Method in brief: as §1
# ELK3 = molecular target: T6, ELK3 (Homo sapiens, UniProt P41970 1-407)
# T6 sequence: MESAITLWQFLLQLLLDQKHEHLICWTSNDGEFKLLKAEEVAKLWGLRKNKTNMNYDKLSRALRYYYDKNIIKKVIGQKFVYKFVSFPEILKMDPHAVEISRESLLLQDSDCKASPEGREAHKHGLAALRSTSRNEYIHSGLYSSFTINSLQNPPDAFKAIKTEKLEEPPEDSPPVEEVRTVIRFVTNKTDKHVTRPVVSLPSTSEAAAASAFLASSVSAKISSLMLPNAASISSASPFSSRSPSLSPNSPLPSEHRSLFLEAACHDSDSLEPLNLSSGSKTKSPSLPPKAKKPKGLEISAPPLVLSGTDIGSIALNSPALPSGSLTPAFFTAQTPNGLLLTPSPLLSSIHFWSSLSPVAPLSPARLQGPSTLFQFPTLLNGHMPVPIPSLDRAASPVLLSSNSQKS
# Method in brief: as §1
# FEV = molecular target: T7, FEV (Homo sapiens, UniProt Q99581 1-238)
# T7 sequence: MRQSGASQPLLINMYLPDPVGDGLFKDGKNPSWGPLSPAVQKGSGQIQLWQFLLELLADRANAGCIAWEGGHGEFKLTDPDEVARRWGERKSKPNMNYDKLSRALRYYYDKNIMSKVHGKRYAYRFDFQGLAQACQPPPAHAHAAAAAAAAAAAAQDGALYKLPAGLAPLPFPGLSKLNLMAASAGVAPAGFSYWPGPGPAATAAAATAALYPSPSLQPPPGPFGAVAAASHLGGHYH
# Method in brief: as §1
# ETV5 = ETV5 (Homo sapiens, UniProt P41161 1-510)
# Chain of ETV5 (P41161 whole entry): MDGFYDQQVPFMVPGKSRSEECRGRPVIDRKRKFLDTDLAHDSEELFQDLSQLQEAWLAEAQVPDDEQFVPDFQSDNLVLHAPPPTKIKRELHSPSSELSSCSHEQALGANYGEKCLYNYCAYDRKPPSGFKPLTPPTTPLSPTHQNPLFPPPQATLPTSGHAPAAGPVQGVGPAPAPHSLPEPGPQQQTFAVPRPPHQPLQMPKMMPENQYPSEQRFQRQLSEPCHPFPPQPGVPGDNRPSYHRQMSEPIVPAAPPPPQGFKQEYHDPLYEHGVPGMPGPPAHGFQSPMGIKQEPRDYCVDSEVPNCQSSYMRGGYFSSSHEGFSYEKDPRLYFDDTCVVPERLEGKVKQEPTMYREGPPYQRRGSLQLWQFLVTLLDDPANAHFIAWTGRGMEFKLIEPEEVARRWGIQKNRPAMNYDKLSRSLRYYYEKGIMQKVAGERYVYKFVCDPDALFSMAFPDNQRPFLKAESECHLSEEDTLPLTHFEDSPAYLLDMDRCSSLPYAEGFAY
# Method in brief: as §1
# SPIC = molecular target: T8, SPIC (Homo sapiens, UniProt Q8N5J4 1-248)
# T8 sequence: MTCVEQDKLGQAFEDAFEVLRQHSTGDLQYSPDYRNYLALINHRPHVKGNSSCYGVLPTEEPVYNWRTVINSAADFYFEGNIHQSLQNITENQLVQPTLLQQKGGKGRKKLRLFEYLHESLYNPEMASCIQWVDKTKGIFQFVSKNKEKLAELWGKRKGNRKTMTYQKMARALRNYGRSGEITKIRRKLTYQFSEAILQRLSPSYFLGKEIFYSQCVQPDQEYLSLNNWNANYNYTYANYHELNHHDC
# Method in brief: as §1
# ELF4 = ELF4 (Homo sapiens, UniProt Q99607 1-663)
# Chain of ELF4 (Q99607 whole entry): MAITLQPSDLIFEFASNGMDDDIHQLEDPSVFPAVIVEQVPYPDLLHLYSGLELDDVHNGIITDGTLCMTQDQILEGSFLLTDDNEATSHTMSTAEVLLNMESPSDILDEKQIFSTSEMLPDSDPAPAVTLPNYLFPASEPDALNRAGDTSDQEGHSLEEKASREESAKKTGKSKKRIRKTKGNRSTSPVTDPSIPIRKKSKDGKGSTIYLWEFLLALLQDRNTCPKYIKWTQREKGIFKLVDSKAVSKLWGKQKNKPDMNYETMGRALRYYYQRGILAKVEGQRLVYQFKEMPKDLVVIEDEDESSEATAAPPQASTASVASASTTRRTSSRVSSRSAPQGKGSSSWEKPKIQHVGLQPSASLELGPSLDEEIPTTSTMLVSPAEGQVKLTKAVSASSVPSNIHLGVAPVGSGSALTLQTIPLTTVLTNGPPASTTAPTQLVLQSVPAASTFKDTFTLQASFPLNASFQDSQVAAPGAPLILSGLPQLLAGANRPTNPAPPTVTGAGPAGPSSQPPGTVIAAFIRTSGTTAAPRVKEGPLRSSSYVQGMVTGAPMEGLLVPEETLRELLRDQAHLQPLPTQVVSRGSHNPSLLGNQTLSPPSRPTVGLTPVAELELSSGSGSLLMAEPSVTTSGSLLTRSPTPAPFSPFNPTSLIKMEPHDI
# Method in brief: as §1
# ERF = molecular target: T9, ERF (Homo sapiens, UniProt P50548 1-548)
# T9 sequence: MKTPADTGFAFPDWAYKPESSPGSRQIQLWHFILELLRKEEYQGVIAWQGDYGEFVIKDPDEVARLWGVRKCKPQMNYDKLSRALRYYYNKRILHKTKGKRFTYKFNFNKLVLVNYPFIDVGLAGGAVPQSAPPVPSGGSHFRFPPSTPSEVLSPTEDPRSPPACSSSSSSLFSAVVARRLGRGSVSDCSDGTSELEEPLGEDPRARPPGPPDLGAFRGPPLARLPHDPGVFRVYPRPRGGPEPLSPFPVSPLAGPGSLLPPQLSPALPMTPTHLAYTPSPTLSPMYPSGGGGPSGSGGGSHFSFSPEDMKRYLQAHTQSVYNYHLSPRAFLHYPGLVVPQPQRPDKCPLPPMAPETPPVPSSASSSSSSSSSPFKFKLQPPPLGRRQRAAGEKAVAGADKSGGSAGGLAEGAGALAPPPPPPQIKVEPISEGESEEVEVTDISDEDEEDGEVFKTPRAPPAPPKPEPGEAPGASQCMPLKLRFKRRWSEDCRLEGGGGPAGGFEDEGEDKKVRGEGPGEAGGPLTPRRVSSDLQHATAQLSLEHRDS
# Method in brief: as §1
# ETV3L = molecular target: T10, ETV3L (Homo sapiens, UniProt Q6ZN32 1-361)
# T10 sequence: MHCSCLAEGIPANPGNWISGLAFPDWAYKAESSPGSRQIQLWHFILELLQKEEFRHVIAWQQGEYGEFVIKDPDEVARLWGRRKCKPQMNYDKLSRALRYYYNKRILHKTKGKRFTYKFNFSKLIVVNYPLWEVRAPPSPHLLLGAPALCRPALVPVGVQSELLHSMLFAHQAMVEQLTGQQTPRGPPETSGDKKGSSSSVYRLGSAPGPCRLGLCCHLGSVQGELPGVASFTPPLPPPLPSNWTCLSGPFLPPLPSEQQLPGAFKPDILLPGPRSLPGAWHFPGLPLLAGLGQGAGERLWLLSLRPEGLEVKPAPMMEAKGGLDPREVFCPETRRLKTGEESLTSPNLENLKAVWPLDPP
# Method in brief: as §1
# ETS2 = molecular target: T11, ETS2 (Homo sapiens, UniProt P15036 1-469)
# T11 sequence: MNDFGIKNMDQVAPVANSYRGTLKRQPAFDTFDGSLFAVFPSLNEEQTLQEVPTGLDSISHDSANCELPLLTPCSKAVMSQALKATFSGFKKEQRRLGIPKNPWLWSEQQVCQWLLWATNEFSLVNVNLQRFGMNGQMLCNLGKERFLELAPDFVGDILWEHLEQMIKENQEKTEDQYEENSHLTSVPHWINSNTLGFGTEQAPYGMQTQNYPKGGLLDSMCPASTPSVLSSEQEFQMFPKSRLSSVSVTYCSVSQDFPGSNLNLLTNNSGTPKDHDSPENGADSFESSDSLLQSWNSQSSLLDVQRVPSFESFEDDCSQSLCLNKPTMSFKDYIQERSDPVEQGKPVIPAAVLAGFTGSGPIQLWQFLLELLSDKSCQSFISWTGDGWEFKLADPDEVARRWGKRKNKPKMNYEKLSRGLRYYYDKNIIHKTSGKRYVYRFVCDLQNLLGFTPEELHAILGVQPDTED
# Method in brief: as §1
# ETV3 = molecular target: T12, ETV3 (Homo sapiens, UniProt P41162-2 1-143)
# T12 sequence: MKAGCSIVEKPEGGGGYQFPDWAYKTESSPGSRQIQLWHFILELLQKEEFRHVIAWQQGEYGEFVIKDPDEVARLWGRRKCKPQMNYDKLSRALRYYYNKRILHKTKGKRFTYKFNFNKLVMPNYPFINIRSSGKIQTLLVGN
# Method in brief: as §1
sequence,measurement,setting,value
GTCTTG,binding signal,FLI1,"1.02 fold enrichment (6-mer frequency, TF over GST control)"
same,binding signal,ELK1,"1.02 fold enrichment (6-mer frequency, TF over GST control)"
same,binding signal,GABPA,"1.11 fold enrichment (6-mer frequency, TF over GST control)"
same,binding signal,ERG,"1.05 fold enrichment (6-mer frequency, TF over GST control)"
same,binding signal,ELF1,"1 fold enrichment (6-mer frequency, TF over GST control)"
same,binding signal,EHF,"1.09 fold enrichment (6-mer frequency, TF over GST control)"
same,binding signal,SPI1,"1.01 fold enrichment (6-mer frequency, TF over GST control)"
same,binding signal,SPIB,"1.04 fold enrichment (6-mer frequency, TF over GST control)"
same,binding signal,ELK3,"1.17 fold enrichment (6-mer frequency, TF over GST control)"
same,binding signal,FEV,"1.01 fold enrichment (6-mer frequency, TF over GST control)"
same,binding signal,ETV5,"1.01 fold enrichment (6-mer frequency, TF over GST control)"
same,binding signal,SPIC,"1.11 fold enrichment (6-mer frequency, TF over GST control)"
same,binding signal,ELF4,"1.06 fold enrichment (6-mer frequency, TF over GST control)"
same,binding signal,ERF,"1.15 fold enrichment (6-mer frequency, TF over GST control)"
same,binding signal,ETV3L,"1.04 fold enrichment (6-mer frequency, TF over GST control)"
same,binding signal,ETS2,"1 fold enrichment (6-mer frequency, TF over GST control)"
same,binding signal,ETV3,"1 fold enrichment (6-mer frequency, TF over GST control)"
